Compound activity (PubChem)
The list is not random: actives were taken first. Their share in the collection is about 2.6%.
PAFAH1B2 inh: inhibitors of human PAFAH1B2. recombinant PAFAH1B2, FP-rhodamine activity probe, fluorescence polarization. inhibition, % at 3.39 µM. actives 1.2% (n = 340,000). AID 492953. P68402;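 active means inhibition above the mean of all tested compounds plus 3 SD, cut at about 24% in these data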
PKA-R2B activ: activates the human PKA-R2B holoenzyme complex; P22694+P31323; PKA-R2B holoenzyme dissociation, Cy5-IP20 fluorescence polarization; R2B truncated from residue 108, S112A mutant; 0% DMSO only, 100% 113 µM cGMP; activation, % at 11.4 µM; actives 0.079% (n = 340,000); AID 504700;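 active means activation above a cutoff set at the mean over all compounds plus 3 SD, cut at about 18% in these data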;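 further: higher means more holoenzyme dissociation and a rise in polarization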
Target sequence (P31323 whole entry, looked up, other chains not shown, the tested form may be a part): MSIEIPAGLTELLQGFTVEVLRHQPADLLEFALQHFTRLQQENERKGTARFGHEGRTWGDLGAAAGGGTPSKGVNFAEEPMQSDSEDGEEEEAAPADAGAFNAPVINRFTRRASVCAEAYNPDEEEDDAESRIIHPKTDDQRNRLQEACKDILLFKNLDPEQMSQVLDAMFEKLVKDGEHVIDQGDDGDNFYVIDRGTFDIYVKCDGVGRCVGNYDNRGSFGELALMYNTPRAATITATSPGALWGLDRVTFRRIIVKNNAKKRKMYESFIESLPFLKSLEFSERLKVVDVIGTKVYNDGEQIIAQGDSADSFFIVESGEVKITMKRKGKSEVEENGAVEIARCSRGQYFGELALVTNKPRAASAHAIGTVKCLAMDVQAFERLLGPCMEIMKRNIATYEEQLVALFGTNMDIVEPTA
PAFAH2 inh: PAFAH2 (human) inhibition; Q99487; actives 0.99% (n = 340,000); recombinant PAFAH2, FP-rhodamine activity probe, fluorescence polarization; inhibition, % at 3.39 µM;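 active means inhibition above the mean over all tested compounds plus 3 SD, cut at about 30% in these data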;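 further: inhibitors block probe labeling of enzyme so polarization drops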
PAFAH1B3 inh: inhibitors of human PAFAH1B3; Q15102; inhibition, % at 3.39 µM; actives 0.28% (n = 340,000); recombinant PAFAH1B3, FP-rhodamine probe, fluorescence polarization;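 active means inhibition above the screen-wide average of all tested compounds plus 3 SD, cut at about 25% in these data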
Target sequence (Q15102 whole entry, looked up): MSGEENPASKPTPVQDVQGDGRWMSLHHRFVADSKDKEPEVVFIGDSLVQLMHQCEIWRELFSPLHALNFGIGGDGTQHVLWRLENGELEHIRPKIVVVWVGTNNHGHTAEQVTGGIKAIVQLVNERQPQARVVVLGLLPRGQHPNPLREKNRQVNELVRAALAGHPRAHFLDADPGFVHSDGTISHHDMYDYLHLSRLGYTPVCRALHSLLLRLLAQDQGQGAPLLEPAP
PKA-R1A activ: PKA-R1A complex activation; AID 504707; PKA-R1A dissociation, Cy5-IP20 fluorescence polarization; scaled: DMSO 0%, 113 µM cGMP 100%; activation, % at 11.4 µM; actives 0.083% (n = 340,000);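 active means percent activation above the mean of all tested compounds plus 3 SD, cut at about 19% in these data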;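 further: higher means more PKAc released from R1A so a rise in polarization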
pPAFAH inh: inhibitors of human plasma PAF acetylhydrolase (pPAFAH); recombinant pPAFAH, FP-rhodamine probe fluorescence polarization; inhibition, % at 3.39 µM; actives 1.5% (n = 330,000); AID 463082;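 active means inhibition above the mean inhibition across the screen plus 3 SD, cut at about 25% in these data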;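 further: inhibitors block binding of the rhodamine activity-based probe so polarization drops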
PAFAH1B3 confirm: confirmation of human PAFAH1B3 inhibitors | shares compounds with PAFAH1B3 inh | recombinant PAFAH1B3, FP-Rh activity-based probe, fluorescence polarization | inhibition, % at 3.39 µM | actives 30% (n = 390) | AID 493032;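 active means average inhibition over triplicate runs above the hit cutoff set in the earlier primary screen, cut at about 25% in these data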
Of the large screens only hits and unclear results are named; the others gave an inactive call (follow-up assays come after a bar, where shown); ! = not active in a repeat.

CC(C)(C)c1ccc(NC(=O)COC(=O)c2ccc([N+](=O)[O-])s2)cc1	PAFAH1B3 inh 38 | PAFAH1B3 confirm inactive
CSc1ncc(CN2CCCCC2C(=O)Nc2ccc(Oc3ccccc3)nc2)cn1 (configuration not stated)	none
O=C1C(N2CCOCC2)=C(n2nnc3ccccc32)C(=O)c2ccccc21	PAFAH1B3 inh 51 | PAFAH1B3 confirm 34
O=C1C=C(Nc2cccnc2)c2ccccc2C1=O	PAFAH1B3 inh 53 (no result: pPAFAH inh) | PAFAH1B3 confirm 27
Cc1ccc(NC(=O)CN2CCC(C(=O)c3ccc4c(c3)OCCO4)CC2)cc1	none
O=C1C=C(Nc2ccc(F)cc2)c2ccccc2C1=O	PAFAH1B3 inh 34 | PAFAH1B3 confirm inactive
CC(Nc1cccc2ccccc12)C(=O)N/N=C/c1ccccn1 (configuration not stated)	PAFAH1B3 inh 36 | PAFAH1B3 confirm inactive
O=C(CCl)Nc1c(C(=O)Nc2ccc3c(c2)OCCO3)oc2ccccc12	PAFAH1B3 inh 26 | PAFAH1B3 confirm 30
CCCCCCSC1=C(C#N)C(c2ccccc2)CC(=O)N1 (configuration not stated)	none
O=C(COC(=O)/C=C/c1ccc(Cl)cc1)NC(=O)NCc1ccccc1	none
CC(C)Cn1c(N)c(C(=O)COC(=O)C2CC(=O)N(c3ccc4c(c3)OCCO4)C2)c(=O)n(C)c1=O (configuration not stated)	none
CC1CCC(C(C)C)C(OC(=O)CSc2nc(N)cc(=O)[nH]2)C1 (configuration not stated)	none
O=C(/C=C/c1ccco1)NCC1CCCO1 (configuration not stated)	none
ON=C1c2ccccc2-c2ccccc21	PAFAH1B3 inh 35 | PAFAH1B3 confirm 28
O=C(O)c1ccccc1Nc1ccc([N+](=O)[O-])cc1C(=O)O	PAFAH1B3 inh 43 | PAFAH1B3 confirm inactive
CCOC(=O)c1ccccc1N1C(=O)CSC1=S	PAFAH1B3 inh 38 | PAFAH1B3 confirm 38
O=C(CCc1nnc2ccc(NCc3ccccc3)nn12)NC1CCCCC1	none
O=c1cc(-c2ccc(O)cc2)oc2c(C3O[C@H](CO)[C@@H](O)[C@H](O)[C@H]3O)c(O)cc(O)c12 (some centres not stated)	none
Cc1[nH][nH]c(=O)c1C(c1cc(Br)ccc1O)c1c(C)[nH][nH]c1=O	none
O=C(O)[C@@H]1[C@H]2C[C@H]3c4[nH]c5ccccc5c4CCN3C[C@@H]2CC[C@@H]1O	PAFAH1B3 inh 28 | PAFAH1B3 confirm inactive
CNCCCC12CCC(c3ccccc31)c1ccccc12	PAFAH1B3 inh 50! | PAFAH1B3 confirm inactive
CCOc1ccc(NC2=CC(=O)C(=O)c3ccccc32)cc1	PAFAH1B3 inh 49 (no result: pPAFAH inh) | PAFAH1B3 confirm 31
COc1ccc(Cn2c(O)c(/C=N/NC(=O)c3cccnc3)c3ccccc3c2=O)cc1	PAFAH1B3 inh 26 (no result: pPAFAH inh) | PAFAH1B3 confirm inactive
CC(=O)c1c(C)[nH]c(C(=O)Nc2ccc(Cl)c(S(=O)(=O)N3CCOCC3)c2)c1C	PAFAH1B3 inh 28 | PAFAH1B3 confirm inactive
O=C(COC(=O)c1ccc2ccccc2n1)NCc1ccccc1	PAFAH1B3 inh 47 | PAFAH1B3 confirm inactive
O=C(Nc1ccc([N+](=O)[O-])cc1Cl)c1cc(Cl)ccc1O	none
O=C(/C=C/c1ccc(Cl)cc1)NCc1cccs1	none
CC(C)(C)OC(=O)N1CCC(CC2CC(c3cccc(Br)c3)=NO2)(C(=O)NCC2CCCCC2)CC1 (configuration not stated)	none
CC1=NN(c2nc(-c3ccc(C)cc3)cs2)C(=O)C1N=Nc1cccc(O)c1 (configuration not stated)	PAFAH1B3 inh 26 | PAFAH1B3 confirm inactive
CCOc1cccc2sc(=NC(=O)CCS(=O)(=O)c3ccc(F)cc3)n(C)c12	none
On1nnc2c3ccccc3c3ccccc3c21	PAFAH1B3 inh 38 | PAFAH1B3 confirm 42
CCCCOc1ccc(CNC(=O)NS(=O)(=O)c2ccc(OCC)cc2)cc1	none
CCCCCCNC(=O)C(=O)NCCc1ccc(Cl)cc1	none
O=C(CCn1nnc2ccccc21)Nc1nnc(COc2ccccc2F)s1	none
Cc1csc(SCC(=O)NC2CCS(=O)(=O)C2)n1 (configuration not stated)	none
COc1cccc(C2NC(=O)NC(C)=C2C(=O)OCC2CCCCC2)c1 (configuration not stated)	none
C=CCc1cccc(/C=N/NC(=O)CNc2cccc3ccccc23)c1O	PAFAH1B3 inh 26 | PAFAH1B3 confirm inactive
O=c1cc[nH]c2c1ccc1c(=O)cc[nH]c12	PAFAH1B3 inh 31 | PAFAH1B3 confirm 80
Cc1nnc(-c2cccc(Br)c2)c2cn(-c3ccc(Br)cc3)nc12	none
c1ccc(OCCOCCN2CCOCC2)cc1	none
Cc1ccc(NC2=CC(=O)C(=O)c3ccccc32)c(C)c1	PAFAH1B3 inh 40 | PAFAH1B3 confirm inactive
COc1ccc(C(=O)c2c(C(F)(F)F)oc3c2C(=O)c2ccccc2C3=O)cc1	PAFAH1B3 inh 27 | PAFAH1B3 confirm inactive
O=S(=O)(Nc1nc2ccccc2s1)c1ccc(Cl)nc1	none
CC(=O)N1CCOc2ccc(S(=O)(=O)N(C)c3ccc(C)cc3)cc21	none
COc1cc(C(=O)NCC(=O)N2CCN(S(=O)(=O)c3ccccc3C(F)(F)F)CC2)cc(OC)c1OC	none
CC(=O)SCCC(=O)Nc1ccccc1	PAFAH1B3 inh 26 | PAFAH1B3 confirm inactive
CNC1=C(N(C(C)=O)c2ccc(Br)cc2)C(=O)c2ccccc2C1=O	PAFAH1B3 inh 38 | PAFAH1B3 confirm inactive
COCCNC(=O)/C(C#N)=C/c1ccc(OC(=O)c2cccs2)c(OC)c1	PAFAH1B3 inh 26 (no result: pPAFAH inh) | PAFAH1B3 confirm inactive
O=Nc1c(O)[nH]c2ccc(Cl)cc12	PAFAH1B3 inh 26 | PAFAH1B3 confirm 34
NNc1nccc(Nc2ccccc2C(=O)O)n1	PAFAH1B3 inh 28 | PAFAH1B3 confirm inactive
Cc1ccc(S(=O)(=O)N(C)c2ccc(OCC(=O)Nc3ccc(C(=O)N(C)C)cc3)cc2)cc1C	none
Cc1ccc(S(=O)(=O)N(C)C)cc1NC(=O)COC(=O)CNC(=O)c1cccs1	none
Cc1ccc(CN2CC(C(=O)Nc3cc(C)ccn3)CC2=O)cc1 (configuration not stated)	none
COc1cc(Cl)c(NC2=CC(=O)C(=O)c3ccccc32)c(OC)c1	PAFAH1B3 inh 35 | PAFAH1B3 confirm 29
O=C(COC(=O)c1ccc([N+](=O)[O-])s1)NC(c1ccccc1)c1ccccc1	PAFAH1B3 inh 42 | PAFAH1B3 confirm inactive
Cc1ccc(S(=O)(=O)NCc2ccccc2)cc1C(=O)N(C)Cc1ccccc1F	none
NC(=O)c1ccc(NC(=O)COC(=O)CC2CC3CCC2C3)cc1 (configuration not stated)	none
O=c1cc(-c2ccc(O)c(O)c2)oc2c(C3O[C@H](CO)[C@@H](O)[C@H](O)[C@H]3O)c(O)cc(O)c12 (some centres not stated)	PAFAH1B3 inh 30 | PAFAH1B3 confirm inactive
O=CN/C=C/c1cccc(O)c1	none (no result: pPAFAH inh)
